Assay outcomes deposited in PubChem by National Center for Advancing Translational Sciences (NCATS).
Compounds with a hit are over-represented: about 11% of the library has one in this group of screens.
PLK1 PBD block: PLK1 (human) polo-box domain binding inhibition. 360,000 compounds, 2.8% hits. Potency, µM, for the others: max response, negative = inhibition, most hits filed as inhibitors. P53350. Plk1 PBD binding of FITC phosphopeptide, fluorescence polarization; note: series mostly up to about 57 µM; % is set by controls: 0 for no effect and ±100 for the full control effect; nearly all actives have a fitted effect of over 65% in size
BAZ2B inh: inhibitors of human BAZ2B bromodomain | AlphaScreen BAZ2B-H3K14Ac peptide displacement | Potency, µM (highest dose often 114 µM), for the others: top-dose activity change, negative = inhibition, usual class: inhibitors | 360,000 compounds, 4.4% hits; note: % is set by controls: 0 for no effect and ±100 for the full control effect; nearly all actives have a fitted effect of over 60% in size
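In this displacement format the biotinylated H3(5-23) peptide acetylated at Lys14 serves as ligand at 50 nM, with BAZ2B at 50 nM in PBS pH 7.4 containing 0.01% Tween-20. Donor and acceptor beads are 10 ug/mL final.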
VDR inhibitor: blocks the human vitamin D receptor | VDR-SRC2-3 peptide fluorescence polarization, 2 h | Potency, µM, without a hit: max response, negative = inhibition, actives largely listed as inhibitors | 400,000 compounds, 0.93% hits | AID 504847; note: % is set by controls: 0 for no effect and ±100 for the full control effect
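Inhibition of the VDR/SRC2-3 peptide interaction is quantified by fluorescence polarization. Compounds (23 nl, pintool) incubate with the reagents for 2 hours at ambient room temperature.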
JMJD2A Tudor: inhibitors of human JMJD2A Tudor domain; O75164; AlphaScreen JMJD2A-Tudor / H3K4me3 peptide binding; Potency, µM (doses to about 114 µM), inactives show top-dose activity change, negative = inhibition, usual class: inhibitors; 390,000 compounds, 4.4% hits; AID 504339; note: % is set by controls: 0 for no effect and ±100 for the full control effect; nearly all actives have a fitted effect of over 50% in size
G9a block: G9a (human) methyltransferase inhibition; 350,000 compounds, 8.8% hits; Q96KQ7; Potency, µM (highest dose often 102 µM), for inactives: at the highest dose activity, negative = inhibition, most hits filed as inhibitors; AID 504332; G9a H3K9 monomethylation, AlphaScreen, 2 h; note: % is set by controls: 0 for no effect and ±100 for the full control effect; nearly all actives have a fitted effect of over 75% in size
Target sequence (Q96KQ7 913-1193 limits assumed): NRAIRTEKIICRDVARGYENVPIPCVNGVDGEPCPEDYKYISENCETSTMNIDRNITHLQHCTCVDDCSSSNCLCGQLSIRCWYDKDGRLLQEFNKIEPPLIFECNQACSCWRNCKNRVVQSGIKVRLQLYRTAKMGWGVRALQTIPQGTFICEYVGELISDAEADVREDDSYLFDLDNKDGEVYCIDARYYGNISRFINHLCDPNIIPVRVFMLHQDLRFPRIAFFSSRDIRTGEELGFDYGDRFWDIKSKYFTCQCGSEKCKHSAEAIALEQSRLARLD
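Compounds were preincubated with 20 nM G9a for 15 min, after which biotinylated H3K9 peptide (500 nM) and SAM (20 uM) started a 2 h room-temperature reaction. Monomethylated product was quantified by antibody-based AlphaScreen chemiluminescence.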
HP1b chromo inh: HP1-beta chromodomain-methylated histone interaction inhibition. 390,000 compounds, 0.56% hits. Potency, µM (top dose mostly 114 µM), without a hit: at the top dose activity change, negative = inhibition, hits mostly inhibitors. AlphaScreen HP1-beta / biotin-H3K9me3 peptide binding; note: nearly all actives have a fitted effect of over 70% in size
Target sequence (P83916 whole entry, looked up): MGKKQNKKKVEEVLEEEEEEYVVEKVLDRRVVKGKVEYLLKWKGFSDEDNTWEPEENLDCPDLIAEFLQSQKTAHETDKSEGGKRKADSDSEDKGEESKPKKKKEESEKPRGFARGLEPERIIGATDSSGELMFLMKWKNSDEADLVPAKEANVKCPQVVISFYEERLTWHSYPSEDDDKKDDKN
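HP1-beta protein (50 nM final) preincubated 30 min at room temperature with biotinylated H3(1-18)K9me3 peptide (50 nM) in PBS pH 7.4, 0.01% Tween-20, then compound added for 30 min. AlphaScreen streptavidin donor/nickel chelate acceptor beads (10 ug/mL final), 30 min dark, luminescence read.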
Numbers without * were called inactive; u = inconclusive; x = no result shown; [ ] = remark or other dose. Calls come from the whole dose curve; as a rule, active = well fitted curve in the direction sought with a large enough effect; inconclusive = small, poorly fitted or top-dose-only effect, or another doubt; inactive = no such curve, though single readings can be large; an effect the other way counts as inactive or inconclusive. Potency is the fitted concentration of half-maximal effect.

SMILES | PLK1 PBD block | BAZ2B inh | VDR inhibitor | JMJD2A Tudor | G9a block | HP1b chromo inh
CCSc1ccccc1C(=O)n1nnc2ccccc21 | 5.6µM* | 35% | 50µM* | 66% | -7%[59 µM] | 97%
Cc1ccc(C(=O)NC(=S)NNC(=O)c2ccccc2O)cc1 | -5% | 3% | -13% | -7% | u | 24%
Nc1nc(SCc2ccccc2)c2ncn(CCO)c2n1 | -5% | x | 1% | -6% | x | 29%
CCOc1ccc(N2CCCn3c2nc2c3c(=O)n(CCc3ccccc3)c(=O)n2C)cc1 | x | -17% | x | x | 3.2µM* | x
COc1ccccc1-c1nnc2n1N=C(C)CS2 | -22% | -3% | 21% | 56µM* | 20µM* | 34%
CC(C)C(NC(=O)CSCc1ccc([N+](=O)[O-])cc1)C(C)C | -18% | 17% | 7% | -11% | u | 25%
CCCC(=O)Nc1ccc2nc(SCC(=O)Nc3nccs3)sc2c1 | -4% | u | 3% | 79µM* | u | -10%
Cc1c(O)c2cccnc2[nH]c1=O | 1% | 11% | 1% | -14% | 18%[59 µM] | 20%
CCOC(=O)C1=C(COC(=O)/C=C/c2ccco2)NC(=O)NC1C (stereo not drawn) | u | 50µM* | -20% | 28µM* | 28%[0.501 µM] | u
O=C(C=C(O)c1ccc(Cl)cc1)C(=O)NNC(=O)C(O)(c1ccccc1)c1ccccc1 | -15% | x | 1% | u | x | -18%
COc1ccc(Cl)cc1-c1n[nH]c(=S)n1C | -12% | 24% | 16% | 6.3µM* | 7.9µM* | 22%
CC1=NN(c2cc(Cl)c(S(=O)(=O)O)cc2Cl)C(=O)C1 | 0% | x | -19% | 89µM* | x | 14%[57 µM]
CC(C)c1ccc(CCNC(=O)CSC(=S)N2CCCC2)cc1 | 27µM* | 16% | -19% | 12% | 16µM* | 38%
O=C(Cn1sc2ccccc2c1=O)Nc1ccc(Cl)cc1 | 5.3µM* | x | x | x | x | x
O=C1/C(=C\c2ccco2)NC(=S)N1c1ccccc1 | u | -5% | -9% | 56µM* | x | u
CC(C)(C)NC(=S)Nc1ccc(Br)cc1 | 0% | 2% | 22% | -1% | x | 32%
Cc1ccc(N(CC(O)Cn2c3ccccc3c3ccccc32)S(C)(=O)=O)cc1 (stereo not drawn) | -7% | -1% | 13% | -24% | 17%[12.7 µM] | 7%
Cc1cccc(OCCSc2nc3ccccc3n2CC(=O)O)c1 | -1% | 10% | -10% | -3% | -6%[0.501 µM] | 31%
O=C1NC(=O)/C(=C\c2ccccc2OCc2ccc([N+](=O)[O-])cc2)N1 | 24µM* | -8% | -21% | u | 4%[59 µM] | -8%
CN1CCN(c2ncnc3c2ncn3[C@H]2CN(Cc3ccccc3)C[C@@H](CO)O2)CC1 | -3% | x | x | x | x | x
CC1(C)CC(=O)c2cc(-c3nc(-c4ccc(F)cc4)cs3)c(=O)[nH]c2C1 | x | 71µM* | 7% | u | 1.3µM* | 34%
Cc1c(C#N)c2ccccc2n1CC(=O)N1CCCc2ccccc21 | -16% | -4% | -5% | -12% | 3% | 12%
N#CC(c1ccccc1)N(CCCCl)C(=O)c1ccccc1 (stereo not drawn) | -28% | 5% | -19% | 3% | 45µM* | 63%
COc1cc(C(=O)N/N=C/c2ccccn2)cc(OC)c1OC | 5% | 25µM* | -9% | -23% | -2% | 4%
Cc1cc2c(ncn2C)c(NS(=O)(=O)c2ccccc2Cl)c1C | -10% | 6% | 3% | -23% | u | 5%
SMILES | PLK1 PBD block | BAZ2B inh | VDR inhibitor | JMJD2A Tudor | G9a block | HP1b chromo inh
CSc1nc(N)c(C(=O)Nc2ccc([N+](=O)[O-])cc2)s1 | -12% | -38% | u | -6% | -33% | 21%
CCC(CC)C(=O)Nc1cccc(-c2nc3ncccn3c2C)c1 | x | 6% | 16% | -21% | -3%[59 µM] | 29%[57 µM]
CC1CCCN(CCCNC(=O)c2ccc(N3CCCC3=O)cc2)C1 (stereo not drawn) | -8% | -13% | 14% | -17% | -19% | 29%
O=C(NCCN1CCOCC1)NC1(C(F)(F)F)Oc2ccc(Cl)cc2O1 (stereo not drawn) | -21% | 2% | -19% | 40µM* | 10µM* | 34%
Oc1ccc(/C=N/Nc2ccccc2)cc1 | -24% | -25% | -16% | 22µM* | 25µM* | u
CC1CC(C)CN(C(=O)c2ccccc2Nc2ccc(SC(F)F)cc2)C1 (stereo not drawn) | -4% | -3% | -6% | -9% | 5% | 29%
O=C(COc1ccc2ccccc2c1)NC1CC(=O)N(c2cccc(F)c2)C1 (stereo not drawn) | x | -4% | 12% | -6% | 5%[59 µM] | 48%
O=C(O)CSc1nnc(Cn2nnc3ccccc32)n1CCc1ccccc1 | -15% | -5% | 2% | -17%[57.1 µM] | -19% | 40%
O=C(/C=C/c1ccccc1)Nc1sc2c(c1C(=O)O)CCC2 | -15% | -32% | -9% | -18% | 50µM* | 16%
CCOC(=O)CSC1=C(C#N)C(c2ccc3c(c2)OCO3)CC(=O)N1 (stereo not drawn) | -17% | 0% | -8% | 5%[11.4 µM] | -20%[59 µM] | 33%
CCOCCn1ccc2c(OCC(=O)Nc3ccc(C(N)=O)cc3)cccc2c1=O | x | -7% | 9% | -4% | 10%[59 µM] | 7%
Cc1ccc(C)c(CSc2nnc([C@@H]3CCCN3)o2)c1 | -19% | u | 5% | -22% | -38% | 32%
COc1ccccc1CNC(=O)c1cc2sccc2n1Cc1ccc(F)cc1 | x | 22% | 89µM* | -19% | 29%[59 µM] | 69%
CCN1CCc2c(C#N)c(N3CCCCC3)nc(NCc3ccccc3)c2C1 | -4% | 56µM* | -6% | u | u | -20%
COc1ccc(C2CC(c3ccccc3)=NN2C(=O)CN2CCN(Cc3ccccc3)CC2)cc1 (stereo not drawn) | -5% | 35µM* | -12% | 79µM* | u | -31%
COc1ccc(CNC(=O)c2cc3ccccn3n2)c(OC)c1 | x | u | 9% | -15% | -2%[59 µM] | 6%
COc1ccc(OC)c(NC(=O)COC(=O)c2cc3c(s2)CCC3)c1 | u | 10µM* | 22% | 28µM* | x | 14µM*
Cc1c(Cl)cccc1-c1ccc(CNc2ccc3[nH]c(=O)[nH]c3c2)o1 | x | -27% | 1% | -29% | u | -3%
COc1ccc(CN2CCCC(C(=O)N3CCCCC3)C2)c(OC)c1 (stereo not drawn) | 30µM* | -27% | u | u | x | -13%
Cc1ccc(C(=O)NCC(=O)OCC(=O)NCCc2ccccc2)s1 | 27µM* | u | -18% | 50µM* | -9% | -8%
CCc1ccc(CC(=S)N2CCOCC2)cc1 | -18% | 1% | -9% | -4% | 4% | 61%
O=C(Cc1ccc(Br)cc1)N1CCOCC1 | -13% | -8% | -6% | -9% | 79µM* | 23%
